In PubChem BioAssay (EPA / NIEHS):
Calls of active or inactive are those of the source. The calls were made as follows: active = hit-call score of the fitted dose curve at least 0.9, where 1 is the maximum; inactive = score below 0.9.

Legend:
[1] = read-out: Macrophage colony-stimulating factor (MCSF), CSF1 (gene 1435); test: BSK_hDFCGF_MCSF: BioMAP Diversity Plus: hDFCGF Assay for Macrophage colony-stimulating factor (MCSF) Biomarker Activity (AID 2283060); conditions: primary human foreskin fibroblasts; actives raise or lower the signal
Summary of the method: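 ELISA read-out of M-CSF in human dermal foreskin fibroblast cultures, 24 h after chemical dosing; gain or loss of signal fitted bidirectionally relative to DMSO baseline.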

[2] = BSK_hDFCGF_SRB: Viability Assessment in the BioMAP Diversity Plus: hDFCGF Assay (AID 2283061); conditions: primary human foreskin fibroblasts;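 also: cells exposed to compound for 24 h before the read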
Summary of the method: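 Primary human foreskin fibroblasts; 24 h post-dose; fixed 10% TCA, stained 0.1% SRB, A560 read; total protein as overt cytotoxicity measure; curves fit bidirectionally vs DMSO control.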

[3] = read-out: TIMP metallopeptidase inhibitor 1 (TIMP1), TIMP1 (gene 7076); test: BSK_hDFCGF_TIMP1: BioMAP Diversity Plus: hDFCGF Assay for TIMP metallopeptidase inhibitor 1 (TIMP1) Biomarker Activity (AID 2283062); conditions: primary human foreskin fibroblasts; actives raise or lower the signal
Summary of the method: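 ELISA readout of TIMP-1 from human dermal foreskin fibroblast cultures 24 h post-dosing. Curves were fitted in both directions against DMSO baseline, with SRB total-protein staining in parallel cultures as a cytotoxicity check.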

[4] = read-out: Monokine induced gamma interferon (MIG), CXCL9 (gene 4283); test: BSK_hDFCGF_MIG: BioMAP Diversity Plus: hDFCGF Assay for Monokine induced gamma interferon (MIG) Biomarker Activity (AID 2283063); conditions: primary human foreskin fibroblasts; actives raise or lower the signal
Summary of the method: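 Fibroblasts (human foreskin, primary) dosed, 24 h, MIG by ELISA; fit bidirectional vs DMSO.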

[5] = read-out: Matrix Metallopeptidase 1 (MMP1), MMP1 (gene 4312); test: BSK_hDFCGF_MMP1: BioMAP Diversity Plus: hDFCGF Assay for Matrix Metallopeptidase 1 (MMP1) Biomarker Activity (AID 2283064); conditions: primary human foreskin fibroblasts; actives raise or lower the signal
Summary of the method: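 hDFCGF primary fibroblasts (human foreskin); chemical added; 24 h; MMP1 by ELISA; bidirectional fit vs DMSO.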

[6] = read-out: Vascular cell adhesion molecule 1 (VCAM1), VCAM1 (gene 7412); test: BSK_hDFCGF_VCAM1: BioMAP Diversity Plus: hDFCGF Assay for Vascular cell adhesion molecule 1 (VCAM1) Biomarker Activity (AID 2283065); conditions: primary human foreskin fibroblasts; actives raise or lower the signal;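 as to AC50: VCAM-1 protein level quantified by ELISA after 24 h chemical exposure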
Summary of the method: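 ELISA read-out of VCAM-1 on human skin fibroblasts, 24 h post-dose; gain or loss of signal fitted bidirectionally against DMSO baseline.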

[7] = read-out: Plasminogen activator inhibitor-1 (PAI1), SERPINE1 (gene 5054); test: BSK_hDFCGF_PAI1: BioMAP Diversity Plus: hDFCGF Assay for Plasminogen activator inhibitor-1 (PAI1) Biomarker Activity (AID 2283066); conditions: primary human foreskin fibroblasts; actives raise or lower the signal
Summary of the method: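 Human foreskin fibroblasts in the hDFCGF system were dosed with compound for 24 h; PAI-1 was quantified by ELISA. Bidirectional curve fitting used DMSO as negative control and baseline.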

[8] = read-out: Intercellular Adhesion Molecule 1 (ICAM1), ICAM1 (gene 3383); test: BSK_KF3CT_ICAM1: BioMAP Diversity Plus: KF3CT Assay for Intercellular Adhesion Molecule 1 (ICAM1) Biomarker Activity (AID 2283067); conditions: primary human keratinocytes with fibroblasts; actives raise or lower the signal
Summary of the method: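 ELISA readout of ICAM-1; KF3CT human skin co-culture (keratinocytes + foreskin fibroblasts), 24 h post-dose; gain/loss fit vs DMSO baseline.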

[9] = read-out: Interferon-gamma inducible Protein 10 (IP10), CXCL10 (gene 3627); test: BSK_KF3CT_IP10: BioMAP Diversity Plus: KF3CT Assay for Interferon-gamma inducible Protein 10 (IP10) Biomarker Activity (AID 2283068); conditions: primary human keratinocytes with fibroblasts; actives raise or lower the signal
Summary of the method: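 In a primary skin co-culture of keratinocytes and fibroblasts, IP-10 is quantified by ELISA at 24 h after dosing. SRB staining of parallel wells monitors overt toxicity. Curves are fitted both directions against DMSO.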

[10] = BSK_KF3CT_SRB: Viability Assessment in the BioMAP Diversity Plus: KF3CT Assay (AID 2283069); conditions: primary human keratinocytes with fibroblasts;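 also: total protein by sulforhodamine B staining as a cytotoxicity measure; read 24 h after compound addition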
Summary of the method: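 Keratinocytes co-cultured with foreskin fibroblasts (human primary); chemical added, 24 h; fix 10% TCA, stain 0.1% SRB, A560. Bidirectional fit vs DMSO.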

[11] = read-out: Interleukin-1 alpha (IL1a), IL1A (gene 3552); test: BSK_KF3CT_IL1a: BioMAP Diversity Plus: KF3CT Assay for Interleukin-1 alpha (IL1a) Biomarker Activity (AID 2283070); conditions: primary human keratinocytes with fibroblasts; actives raise or lower the signal
Summary of the method: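 Chemicals were dosed onto co-cultured human keratinocytes and foreskin fibroblasts, IL-1a was quantified by ELISA at 24 h, and activity was fitted in both directions relative to DMSO controls.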

[12] = read-out: TIMP metallopeptidase inhibitor 2 (TIMP2), TIMP2 (gene 7077); test: BSK_KF3CT_TIMP2: BioMAP Diversity Plus: KF3CT Assay for TIMP metallopeptidase inhibitor 2 (TIMP2) Biomarker Activity (AID 2283071); conditions: primary human keratinocytes with fibroblasts; actives raise or lower the signal
Summary of the method: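 Human primary keratinocyte/foreskin fibroblast co-culture dosed with chemical and sampled at 24 h. TIMP-2 levels quantified by ELISA; bidirectional fitting against DMSO negative control as baseline.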

[13] = read-out: Transforming growth factor beta 1 (TGFb1), TGFB1 (gene 7040); test: BSK_KF3CT_TGFb1: BioMAP Diversity Plus: KF3CT Assay for Transforming growth factor beta 1 (TGFb1) Biomarker Activity (AID 2283072); conditions: primary human keratinocytes with fibroblasts; actives raise or lower the signal
Summary of the method: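 Human keratinocyte plus foreskin fibroblast primary co-culture, dosed with chemical for 24 h. TGF-b1 quantified by ELISA. Activity fitted bidirectionally against DMSO negative control as baseline.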

[14] = read-out: C-C motif chemokine 2 (Homo sapiens) (UniProt P13500); test: BSK_KF3CT_MCP1: BioMAP Diversity Plus: KF3CT Assay for Monocyte Chemoattractant Protein 1 (MCP1/CCL2) Biomarker Activity (AID 2283073); conditions: primary human keratinocytes with fibroblasts; actives raise or lower the signal
Summary of the method: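 KF3CT skin co-culture (keratinocytes/foreskin fibroblasts), 24 h post-dose; MCP-1 by ELISA; gain/loss of signal fit bidirectionally vs DMSO baseline.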

[15] = read-out: Matrix Metallopeptidase 9 (MMP9), MMP9 (gene 4318); test: BSK_KF3CT_MMP9: BioMAP Diversity Plus: KF3CT Assay for Matrix Metallopeptidase 9 (MMP9) Biomarker Activity (AID 2283074); conditions: primary human keratinocytes with fibroblasts; actives raise or lower the signal;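 as to AC50: MMP9 protein level quantified by ELISA in the co-culture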
Summary of the method: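 Human keratinocyte/foreskin fibroblast co-culture; compound added; 24 h; MMP-9 by ELISA; bidirectional fit vs DMSO baseline.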

[16] = read-out: urokinase plasminogen activator (uPA), PLAU (gene 5328); test: BSK_KF3CT_uPA: BioMAP Diversity Plus: KF3CT Assay for urokinase plasminogen activator (uPA) Biomarker Activity (AID 2283075); conditions: primary human keratinocytes with fibroblasts; actives raise or lower the signal
Summary of the method: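 ELISA readout of uPA, analyzed for signal gain or loss relative to DMSO, from a human primary keratinocyte–foreskin fibroblast co-culture measured 24 h after chemical treatment.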

CD40, CD40 (gene 958) = test: BSK_LPS_CD40: BioMAP Diversity Plus: LPS Assay for CD40 Biomarker Activity (AID 2283076); conditions: primary human HUVEC with PBMC; actives raise or lower the signal
Summary of the method: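 ELISA readout of CD40 in HUVEC/PBMC co-culture (BSK_LPS system), 24 h post-dosing; bidirectional curve fit, DMSO baseline; parallel SRB total-protein staining for cytotoxicity.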

[17] = read-out: Interleukin-8 (IL8), CXCL8 (gene 3576); test: BSK_LPS_IL8: BioMAP Diversity Plus: LPS Assay for Interleukin-8 (IL8) Biomarker Activity (AID 2283078); conditions: primary human HUVEC with PBMC; actives raise or lower the signal
Summary of the method: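 HUVEC + PBMC co-culture, LPS-activated; test chemicals dosed, IL-8 read by ELISA at 24 h. Bidirectional curve fit vs DMSO baseline (gain or loss of signal).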

[18] = read-out: E-selectin (Homo sapiens) (UniProt P16581); test: BSK_LPS_Eselectin: BioMAP Diversity Plus: LPS Assay for Eselectin Biomarker Activity (AID 2283077); conditions: primary human HUVEC with PBMC; actives raise or lower the signal
Summary of the method: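 ELISA readout of E-selectin, 24 h post-dose, HUVEC + PBMC co-culture (LPS system). Gain or loss of signal vs DMSO baseline, bidirectional fit.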

[19] = BSK_LPS_SRB: Viability Assessment in the BioMAP Diversity Plus: LPS Assay (AID 2283079); conditions: primary human HUVEC with PBMC;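 also: total protein by sulforhodamine B absorbance as a cytotoxicity measure; measured one day after compound addition; fitted in both directions against DMSO so loss or gain of signal counts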
Summary of the method: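 HUVEC + PBMC co-culture, LPS-stimulated; compound 24 h. 10% TCA fix, 0.1% SRB stain, A560. Bidirectional fit vs DMSO.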

Measured: AC50

Chain of E-selectin (Homo sapiens) (P16581 whole entry, looked up): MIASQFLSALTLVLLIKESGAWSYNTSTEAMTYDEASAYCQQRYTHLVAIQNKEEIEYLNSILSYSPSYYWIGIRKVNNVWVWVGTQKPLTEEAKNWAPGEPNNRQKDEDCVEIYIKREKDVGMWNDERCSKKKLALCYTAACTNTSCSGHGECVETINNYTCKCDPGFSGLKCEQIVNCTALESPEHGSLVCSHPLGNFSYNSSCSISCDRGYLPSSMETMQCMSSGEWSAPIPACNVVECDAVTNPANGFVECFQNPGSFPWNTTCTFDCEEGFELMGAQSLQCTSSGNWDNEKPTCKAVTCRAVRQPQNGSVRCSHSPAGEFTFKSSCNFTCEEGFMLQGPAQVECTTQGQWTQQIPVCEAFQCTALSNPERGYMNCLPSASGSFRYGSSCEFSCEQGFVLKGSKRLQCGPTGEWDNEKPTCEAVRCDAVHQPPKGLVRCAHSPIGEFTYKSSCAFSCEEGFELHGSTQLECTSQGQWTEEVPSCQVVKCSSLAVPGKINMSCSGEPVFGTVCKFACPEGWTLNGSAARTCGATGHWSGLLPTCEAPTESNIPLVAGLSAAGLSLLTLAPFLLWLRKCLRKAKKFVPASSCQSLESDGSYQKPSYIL

Nc1c(Cl)c(F)nc(OCC(=O)O)c1Cl
not listed: [18] | [19]
inactive: all other assays above

COCC(=O)N(c1c(C)cccc1C)C(C)C(=O)OC (centres undefined)
inactive: all assays above

CCOc1nc(C(Cl)(Cl)Cl)ns1
not listed: [14] | [19]
inactive: all other assays above

COP(=S)(OC)SCn1nnc2ccccc2c1=O
not listed: [18]
inactive: all other assays above

N#Cc1c[nH]cc1-c1cccc2c1OC(F)(F)O2
active: [1] 8.88 µM | [2] 5.56 µM | [5] 5.28 µM | [6] 5.39 µM | CD40, CD40 (gene 958) 7.2 µM | [19] 8.62 µM
not listed: [18]
inactive: all other assays above

CCOP(=O)(OCC)Oc1nc(Cl)c(Cl)cc1Cl
inactive: [3] | [4] | [5] | [8] | [11] | [13] | [17]
active: [1] 5.14 µM | [2] 36.3 µM | [6] 18.4 µM | [7] 20 µM | [9] 19 µM | [10] 8.75 µM | [12] 32.9 µM | [14] 21500 nM | [15] 8.58 µM | [16] 9.55 µM | CD40, CD40 (gene 958) 19.5 µM

CC1(C)CCC(=Cc2ccc(Cl)cc2)C1(O)Cn1cncn1 (centres undefined)
not listed: [18]
inactive: all other assays above

CCNP(=S)(OC)O/C(C)=C/C(=O)OC(C)C (centres undefined)
active: [9] 0.148 µM | [14] 733 nM
not listed: [13] | [19]
inactive: all other assays above

CC(C)N1C(=O)c2ccccc2NS1(=O)=O
active: [3] 3.97 µM | [14] 535 nM
not listed: [19]
inactive: all other assays above

Nc1cnn(-c2ccccc2)c(=O)c1Cl
not listed: [18] | [19]
inactive: all other assays above

COc1ccc(-c2ccccc2)cc1NNC(=O)OC(C)C
inactive: all assays above

COC(=O)N(C(=O)N1CO[C@@]2(C(=O)OC)Cc3cc(Cl)ccc3C2=N1)c1ccc(OC(F)(F)F)cc1
active: [2] 3.65 µM | [7] 5.54 µM | [9] 13.3 µM | [15] 3.16 µM | CD40, CD40 (gene 958) 12.4 µM | [17] 5.43 µM | [19] 5.89 µM
not listed: [18]
inactive: all other assays above

O=c1n(Cl)c(=O)n(Cl)c(=O)n1Cl
not listed: [18]
inactive: all other assays above
